Assay outcomes: PubChem BioAssay, several laboratories
MITF TRPM1 inh: inhibitors of MITF-driven TRPM1 promoter in melanoma cells; actives 0.83% (n = 330,000); SK-MEL-5 TRPM1 promoter luciferase, 24 h; inhibition, % at 12.5 µM; AID 488899;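 active = mean inhibition across replicates of 60% or more, whatever share of single replicates reaches that level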
MITF act: activators of MITF-driven TRPM1 promoter activity in SK-MEL-5 cells; SK-MEL-5 TRPM1-promoter luciferase, 24 h; % of positive control, neutral wells = 0; activation, % at 12.5 µM; actives 0.75% (n = 300,000); AID 588334;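 active = mean activation of at least 80% with every replicate also reaching 80%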;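 also: 0% = neutral control wells and 100% = parthenolide positive control wells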
TROY signal inh: TROY signaling inhibition. inhibition, % at 10 µM. actives 0.98% (n = 360,000). Q293 LMP1-TROYcd NF-kB luciferase reporter, 4 h. AID 1347056;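 active = compounds whose plate-normalised and pattern-corrected inhibition of the luciferase reporter signal at the single screening dose is 50% or more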
LMP1 NFkB inh: reduces LMP1-driven NF-kappaB luciferase signal. LMP1-induced NF-kappaB luciferase reporter cells, luminescence. inhibition, % at 12.5 µM. actives 0.69% (n = 350,000); in the data active = inhibition above about 41%;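 also: 0% = neutral control wells and 100% = reference inhibitor control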
LGR2 inh: blocks bursicon-induced cAMP signaling via Drosophila LGR2; HEK293 LGR2, CRE-luciferase, bursicon-stimulated, 4 h; inhibition, % at 9.99 µM; actives 0.35% (n = 380,000); AID 720647;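 active = drop in luminescence signal, shown as inhibition above about 50% in the replicate tests, limit read from the data, passing the limit was not always enough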;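 also: agonist challenge used bursicon conditioned medium at about half maximal strength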
TWEAK Fn14 block: blocks TWEAK-Fn14 interaction in a reporter cell assay; TWEAK-stimulated Fn14 reporter cells, luciferase luminescence, 8 h; inhibition, % at 10 µM; actives 2% (n = 360,000); AID 1159606; in the data active = inhibition above about 50%
The depositor's hits bear a star. Only some compounds are listed: those with a hit (about 3% of all), similar ones and a draw of the others.

Screening COC(=O)c1ccc(CSc2nc3ccccc3[nH]2)o1 returned MITF TRPM1 inh -23, MITF act 26, TROY signal inh -5, LMP1 NFkB inh -12 and TWEAK Fn14 block -4.
For Cc1ccc(C(=O)c2sc3nsc(C)c3c2N)cc1 the results were MITF TRPM1 inh -42, MITF act 47, TROY signal inh -93, LMP1 NFkB inh -27 and TWEAK Fn14 block 30.
For CC[n+]1ccc(/C=C/c2ccc(N(C)C)cc2)c2ccccc21 the results were MITF TRPM1 inh 88*, MITF act -88, TROY signal inh 47, LMP1 NFkB inh inconclusive, LGR2 inh 16 and TWEAK Fn14 block 36.
`N#CCCN(C(=O)CSc1ncccn1)c1ccc2c(c1)OCCO2` gave MITF TRPM1 inh -4, MITF act 5, TROY signal inh -8, LMP1 NFkB inh -4, LGR2 inh 4 and TWEAK Fn14 block -4.
For O=C(C[C@@H]1C[C@@H]2c3cc(NC(=O)Nc4ccccc4)ccc3O[C@@H]2[C@@H](CO)O1)NCc1ccccn1 the results were LGR2 inh 0.
`COc1ccc(C(=O)NCCc2ccc(F)cc2)cc1OC` gave MITF TRPM1 inh -13, MITF act 12, TROY signal inh -24, LMP1 NFkB inh -13, LGR2 inh -5 and TWEAK Fn14 block -3.
CCOc1ccc(CNC(=O)C2CCCN(S(=O)(=O)N3CCC(C)CC3)C2)cc1OC (stereo not given) was read as TROY signal inh 14, LMP1 NFkB inh -13, LGR2 inh -3 and TWEAK Fn14 block 10.
`O=C(c1cc(-c2ccc(O)cc2)on1)N1CCCCCC1` gave MITF TRPM1 inh -81, MITF act 84*, TROY signal inh -51, LMP1 NFkB inh -45, LGR2 inh -64 and TWEAK Fn14 block -6.
C[C@H](CO)N1C[C@H](C)[C@H](CN(C)C(=O)c2cnccn2)Oc2ncc(-c3cccc(F)c3)cc2C1=O was read as LGR2 inh 2.
COc1cc2c3nnc(-c4ccc(F)cc4)c-3cn(Cc3cccc(F)c3)c2cc1OC was read as MITF TRPM1 inh 75*, MITF act -73, TROY signal inh -7, LMP1 NFkB inh -5 and TWEAK Fn14 block -19.
Screening O=C(COc1ccc2ccccc2c1)NNC(=O)Cc1ccccc1 returned MITF TRPM1 inh 7, MITF act -7, TROY signal inh -5, LMP1 NFkB inh 6 and TWEAK Fn14 block 15.
Cc1ccnc(Nc2nc3ccccc3o2)n1 was read as MITF TRPM1 inh 17, MITF act -17, TROY signal inh 31, LMP1 NFkB inh 40, LGR2 inh 54* and TWEAK Fn14 block 80*.
Screening CC(C)Cn1c(-c2ccc(F)cc2)n[nH]c1=S returned MITF TRPM1 inh 3, MITF act -5, LMP1 NFkB inh 9 and TWEAK Fn14 block 65*.
Screening Cc1ccccc1NC(=O)c1ccc(N/N=C/c2ccccc2O)c([N+](=O)[O-])c1 returned MITF TRPM1 inh 4, MITF act -8, TROY signal inh -3, LMP1 NFkB inh -26 and TWEAK Fn14 block -101.
O=C(Cn1ncc(Cl)c(Cl)c1=O)N1CCN(Cc2ccccc2)CC1 was read as MITF TRPM1 inh 98*, MITF act -98, TROY signal inh 56*, LMP1 NFkB inh 88*, LGR2 inh 104* and TWEAK Fn14 block 87*.
`COc1ccc(NC(=O)Cn2nnc(C(=O)NCc3ccccc3)c2N)c(OC)c1` gave MITF TRPM1 inh -3, MITF act 5, TROY signal inh 12, LMP1 NFkB inh 64*, LGR2 inh 12 and TWEAK Fn14 block -1.
Screening C[C@@H]1CN([C@@H](C)CO)C(=O)c2cc(-c3ccc(F)cc3)cnc2O[C@@H]1CN(C)C(=O)Nc1ccc(F)cc1 returned LGR2 inh -14.
CCN1CCN(Cc2ccc(NC(=O)c3ccc(C)c(/C=C/c4cnc(Nc5cc(N6CCNCC6)nc(C)n5)cn4)c3)cc2C(F)(F)F)CC1 was read as MITF TRPM1 inh 98*, MITF act -98, TROY signal inh -17, LMP1 NFkB inh 69* and TWEAK Fn14 block -64.
For c1cc2c(cc1Nc1nc(-c3ccc4c(c3)OCO4)cs1)OCCO2 the results were MITF TRPM1 inh -43, TROY signal inh 44, LMP1 NFkB inh -17 and TWEAK Fn14 block 56*.
`COCC(=O)N1CC2(C1)CN(Cc1cccc(OC)c1)[C@H](CO)c1[nH]c3cc(OC)ccc3c12` gave LGR2 inh 2.
O=C(N[C@H]1CC[C@H](CCNS(=O)(=O)c2ccc(F)cc2)O[C@H]1CO)c1cnccn1 was read as LGR2 inh 6.
`Cc1ccc(Nc2nc(CSc3nnnn3-c3ccccc3)cs2)cc1` gave MITF TRPM1 inh 6, TROY signal inh 38, LMP1 NFkB inh -4 and TWEAK Fn14 block 58*.
Screening CCCCCCCCn1c(=O)c(C(=O)OC)c(N)c2ccccc21 returned TROY signal inh 40, LGR2 inh 15 and TWEAK Fn14 block 47.
For COc1ccc(Cl)cc1/C=C1/C(=O)ON=C1C the results were MITF TRPM1 inh -1, MITF act 1, TROY signal inh -15, LMP1 NFkB inh 1, LGR2 inh 16 and TWEAK Fn14 block 14.
`Cn1nnnc1Sc1ncnc2scc(-c3ccc(C(F)(F)F)cc3)c12` gave MITF TRPM1 inh 82*, MITF act -80, TROY signal inh 55*, LMP1 NFkB inh -4, LGR2 inh 93* and TWEAK Fn14 block 93*.
Screening CSc1nc(C)cc(C)c1C#N returned MITF TRPM1 inh -20, MITF act 13, TROY signal inh 16, LMP1 NFkB inh 94*, LGR2 inh -31 and TWEAK Fn14 block 3.
COc1ccccc1-c1nn2c(-c3ccco3)nnc2s1 was read as MITF TRPM1 inh -137, MITF act 134*, TROY signal inh -78, LMP1 NFkB inh -15, LGR2 inh -82 and TWEAK Fn14 block -35.
CC12CCC(C(=O)Nc3ccc4c(c3)OCCO4)(OC1=O)C2(C)C (stereo not given) was read as MITF TRPM1 inh 25, MITF act -21, TROY signal inh 70*, LMP1 NFkB inh 28 and TWEAK Fn14 block 83*.
`COc1cccc(NC(=O)c2ccccc2)c1` gave MITF TRPM1 inh -99, MITF act 104*, TROY signal inh -58, LMP1 NFkB inh -6, LGR2 inh -41 and TWEAK Fn14 block -21.
Screening Cc1nnc(NC(=O)CSc2nc(CC(C)C)nc3c2c(=O)n(C)c(=O)n3C)s1 returned MITF TRPM1 inh 6, MITF act -2, TROY signal inh 2, LMP1 NFkB inh 2, LGR2 inh 16 and TWEAK Fn14 block 11.
Screening Cc1cc(=O)oc2cc(NC(=O)c3ccccc3Cl)ccc12 returned MITF TRPM1 inh -92, MITF act 98*, TROY signal inh -30, LMP1 NFkB inh -16, LGR2 inh -66 and TWEAK Fn14 block -25.
